High-throughput results: PubChem BioAssay, National Center for Advancing Translational Sciences (NCATS)
Rows were chosen to be rich in hits. Some 19% of all compounds tested hit in one or more screens of this group.
HT1080 IDH1KD tx – kills HT-1080 cells with IDH1 knockdown; HT-1080 IDH1 knockdown viability, ATP luminescence, 48 h; Potency, µM (top dose mostly 46.1 µM), inactives show top-dose activity, negative = toxicity, actives largely listed as cytotoxic; 360,000 compounds, 2% hits; AID 686971;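 further: potency means the concentration at half of the fitted maximal effect; 0% = DMSO wells and -100% = cell-free medium wells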
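Luminescent ATP read-out (CellTiter-Glo, 10 min at room temperature) after 48 h compound exposure at 37 °C gave viability of IDH1-knockdown HT-1080 cells. Activity was normalised to DMSO and cell-free wells, then fitted as concentration-response curves.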
DT40 TDP1 no CPT – qHTS for Inhibitors of human tyrosyl-DNA phosphodiesterase 1 (TDP1): qHTS in cells in absence of CPT | DT40 Tdp1-/- hTDP1 cells, no CPT, ATP luminescence, 48 h | Potency, µM (series often up to 46.2 µM), inactives show top-dose activity change, negative = growth inhibition, most hits filed as inhibitors | 420,000 compounds, 15% hits; further: potency means the concentration at half of the fitted maximal effect; nearly all actives have a fitted effect of over 55% in size
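Seeded 400 DT40-hTDP1 cells/well (vehicle DMSO, no 20 nM CPT); pinned compounds; ≥48 hr at 37 °C; CellTiter-Glo luminescence as viability measure.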
HT1080NT lethal – kills 2HG-producing HT-1080-NT fibrosarcoma cells | HT-1080-NT fibrosarcoma viability, CellTiter-Glo ATP luminescence, 48 h | Potency, µM (highest dose often 46.1 µM), inactives show top-dose activity, negative = less viability, hits mostly cytotoxic | 360,000 compounds, 1.6% hits;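 further: NT is the 2HG producing partner of a matched IDH1 knockdown line; potency means the concentration at half of the fitted maximal effect; 0% = DMSO-treated cells and -100% = media-only wells without cells; nearly all actives have a fitted effect of over 55% in size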
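Viability of the 2HG-overproducing fibrosarcoma line after 48 hours of compound exposure at 37 degrees C was determined by luminescence with CellTiter-Glo, and concentration-effect curves were then fitted and categorized.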
uPA surface inh – inhibitors of cell surface uPA generation; cell surface uPA generation assay, qHTS; Potency, µM (titrated, usually from 38.3 µM), inactives show top-dose activity change, negative = inhibition, hits mostly inhibitors; 330,000 compounds, 0.31% hits; AID 540303; active means well fitted inhibition curve with a large enough effect; inconclusive means small, poorly fitted or top-dose-only effect; inactive means no such curve, though single readings can be large or run the other way; tested in mouse RAW 264.7 cells; further: potency means the concentration at half of the fitted maximal effect; nearly all actives have a fitted effect of over 55% in size
IL-1B inflam inh – blocks inflammasome-driven IL-1 beta release; THP-1 LPS/ATP IL-1B secretion, AlphaLISA, 16 h; hits give low values; activity change, % at 57.5 µM; 360,000 compounds, 4.7% hits; AID 743279; in the data active means activity change below about -50%; inconclusive means mostly about -30% to -49%
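THP-1 cells pretreated 1 hr with compounds (up to 57.5 uM final), then stimulated with LPS (250 ng/mL final) plus ATP (1.25 mM final); secreted IL-1B measured by AlphaLISA after 16 hr, decreased signal indicating inhibition.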
TDP1 cell CPT – growth inhibition of DT40 Tdp1-/-;hTDP1 cells with camptothecin (screen for TDP1 inhibitors); AID 686979; chicken DT40 Tdp1-/-;hTDP1 cells + 20 nM CPT, ATP luminescence, 48 h; 420,000 compounds, 12% hits; Potency, µM (top dose mostly 46.2 µM), inactives show at the top dose activity change, negative = growth inhibition, hits mostly inhibitors; further: potency means the concentration at half of the fitted maximal effect; nearly all actives have a fitted effect of over 55% in size
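Chicken DT40 Tdp1-/- cells complemented with human TDP1, 400 cells/well, exposed to compounds plus 20 nM camptothecin for at least 48 h at 37 C; viability read as ATP content by CellTiter-Glo luminescence.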
* hit, by the source's call; ? = inconclusive; . = no result given; [ ] = dose if it differs, or a comment. Unless noted, the call rests on the fitted dose curve; in most records, active means well fitted curve in the direction sought with a large enough effect; inconclusive means small, poorly fitted or top-dose-only effect, or another doubt; inactive means no such curve, though single readings can be large; an effect the other way counts as inactive or inconclusive. Unless noted, on the % scale 0 is the no-effect control and ±100 the full control effect.

SMILES | HT1080 IDH1KD tx | DT40 TDP1 no CPT | HT1080NT lethal | uPA surface inh | IL-1B inflam inh | TDP1 cell CPT
COC(=O)C1CCN(Cc2ccc3c(c2)CN(C(=O)c2cc(C)oc2C)CCO3)CC1 | . | -17% | . | . | . | 22%[9.04 µM]
Brc1ccc(C2Nc3cccc4cccc(c34)N2)s1 | -7% | ? | -7% | -1% | -6 | 21µM*
CCN1CCN(c2nc(Nc3ccccc3)nc(N)c2[N+](=O)[O-])CC1 | 12% | -1% | 12% | 8% | 3 | -8%
O=C(Nc1nc(-c2ccccn2)cs1)c1ncc(Cl)c(Cl)c1Cl | ? | 3.3µM* | -26% | 1% | 18 | -105%
O=C(Cn1cc(C(=O)c2cccs2)c2ccccc21)Nc1ccc(Br)cc1 | . | 5.8µM* | . | . | . | ?
O=C(N/N=C/c1cccc([N+](=O)[O-])c1)c1c[nH]c2ccccc12 | -7% | ? | -14% | 1% | -12 | -16%
CN(C)c1ccc(-c2ccnc3c2CC(C)(C(=O)NCc2ccc(F)c(F)c2)O3)cc1 (configuration not stated) | ? | 9.2µM* | ? | . | 0 | 9.2µM*
COc1ccc(CNC(=O)C2CCN(S(=O)(=O)c3ccc4c(c3)C(C)(C)C(=O)N4C)CC2)cc1 | -1% | ? | 1% | -1% | 4 | -16%
Cc1ccc(NC(=O)CN2C(=O)COc3ccc(S(=O)(=O)NC4CCCC4)cc32)c(Cl)c1 | . | ? | . | . | . | -26%
CCN(CC(=O)Nc1cc(OC)ccc1OC)Cc1nc2ccccc2c(=O)[nH]1 | -2% | 11% | 6% | 0% | 30 | 1%
Cc1ccc(S(=O)(=O)N2CCC3(CC2)OCCO3)cc1 | 1% | 16% | 9% | -1% | 7 | -5%
O=C(NCC(c1ccco1)N1CCCCC1)c1ccc(COc2ccccc2)cc1 (configuration not stated) | -10% | ? | -1% | -16% | -72* | ?
COc1cccc(CNc2nc(NCc3ccccc3)nc3ccsc23)c1 | ? | 4.1µM* | 21µM* | . | -55* | 2.1µM*
COC(=O)c1cccc(CC2(C)C(=O)Nc3cc(-c4ccccc4Cl)ccc32)c1 (configuration not stated) | ? | ? | ? | . | -13 | 16µM*
O=C(Nc1ccc(F)cc1C(F)(F)F)C1CCN(c2ncccn2)CC1 | . | -3% | . | . | . | -14%
CC1=[N+](CC(=O)c2ccccc2)CCn2cccc21 | -14% | ? | -4% | 3% | 5 | -18%
COc1ccc(N(C)S(=O)(=O)c2cccc(C(=O)Nc3cccc(C(=O)NC4CC4)c3)c2)cc1 | -14% | 16µM* | -6% | -6% | -7 | 15µM*
COc1ccc(C=NNC(=O)c2ccccc2NS(=O)(=O)c2cccs2)cc1O | 7% | -5% | 3% | -1% | 9 | -2%
COc1cccc(NC(=O)Cn2nnc(-c3nc(-c4ccccc4)no3)c2N)c1 | . | 18µM* | . | . | . | ?
O=[N+]([O-])c1ccc(Cl)cc1N/N=C/c1ccncc1 | 1% | 4% | 0% | 6% | -12 | -8%
Cc1ccc(CN2CCOc3ccc(CN4CCC(Oc5cccnc5)CC4)cc3C2)o1 | . | ? | . | . | . | 6%[9.04 µM]
N[C@@H](C(=O)N[C@@H]1C(=O)N2C(C(=O)O)=C(CSc3cn[nH]n3)CS[C@H]12)c1ccc(O)cc1 | . | 4% | . | . | . | 9%
